Rows were chosen to be rich in hits. Some 11% of all compounds tested hit in one or more screens of this group.
HCV inhibitor: inhibitors of hepatitis C virus infection; Huh7.5.1 HCVcc-Cre infection, luciferase reporter, 44 h; Potency, µM (doses to about 41.8 µM), actives largely listed as inhibitors; actives 3.4% (n = 340,000)
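Infectious HCVcc-Cre (~0.5 moi) was added to cells just after compound, with cells seeded 4 h earlier at 1,000 per well. Luciferase activity after 44 h culture reported infection; substrate was incubated 15 min at room temperature before reading.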
AmpC no deterg: blocks E. coli AmpC beta-lactamase in detergent-free assay; actives 0.52% (n = 330,000); P00811; AmpC nitrocefin hydrolysis, absorbance 480 nm, 0.0001% Triton; Potency, µM (doses to about 57.1 µM), actives largely listed as inhibitors; note: nearly all actives have a fitted effect of over 20% in size
Target sequence (P00811 whole entry, looked up): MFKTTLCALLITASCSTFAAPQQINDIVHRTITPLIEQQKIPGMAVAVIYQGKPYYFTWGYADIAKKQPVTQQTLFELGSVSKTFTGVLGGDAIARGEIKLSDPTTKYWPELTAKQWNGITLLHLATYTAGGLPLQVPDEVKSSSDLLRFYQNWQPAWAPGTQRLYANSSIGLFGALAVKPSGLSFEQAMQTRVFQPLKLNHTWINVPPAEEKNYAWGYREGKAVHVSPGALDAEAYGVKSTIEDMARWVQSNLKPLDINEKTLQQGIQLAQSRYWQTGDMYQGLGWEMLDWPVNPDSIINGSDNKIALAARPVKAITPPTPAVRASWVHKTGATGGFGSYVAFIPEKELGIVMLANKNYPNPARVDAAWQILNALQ
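AmpC (5.3 nM in the dispensed reagent) in 20 mM phosphate pH 7.0 with 0.01% (detergent screen) or 0.0001% Triton X-100 was preincubated with compounds for 15 min at room temperature. Nitrocefin was then added from an 800 uM solution, and hydrolysis was followed at 480 nm.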
AmpC detergent: blocks E. coli AmpC beta-lactamase in detergent assay; Potency, µM (titrated, usually from 114 µM), actives largely listed as inhibitors; actives 0.041% (n = 370,000); P00811; AmpC hydrolysis of nitrocefin, absorbance 480 nm, 0.01% Triton; note: nearly all actives have a fitted effect of over 25% in size
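20 mM phosphate pH 7.0 + 0.01% (detergent screen) or 0.0001% Triton X-100; 5.3 nM AmpC reagent; cpd preinc 15 min RT; nitrocefin (800 uM stock) to start; A480 q20 s × 4 min; Activity was normalised to no-enzyme and no-compound control wells.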
Pf growth 48h: P. falciparum growth inhibition at 48 hours (one generation). P. falciparum luciferase growth in erythrocytes, 48 h. Potency, µM (doses to about 28.7 µM), actives largely listed as inhibitors. actives 5.9% (n = 310,000)
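First compound was added to culture medium, then infected red cells at 0.1% parasitemia and 2% hematocrit (final). After incubation at 37 C under 5% CO2, luciferase detection reagent was dispensed and light output recorded.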
Pf growth 96h: inhibits malaria parasite growth, 96 h; Potency, µM (doses to about 28.7 µM), usual class: inhibitors; actives 6.9% (n = 320,000); P. falciparum luciferase reporter growth, 96 h
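P. falciparum expressing integrated firefly luciferase grown in erythrocytes (2% hematocrit, 0.05% parasitemia final) with compounds for 96 hours at 37 C, 5% CO2. Growth inhibition read as loss of luminescence after adding luciferase detection reagent.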
AMA1 RON2 block: disrupts binding of P. falciparum AMA1 to RON2; AlphaScreen AMA1-biotinylated RON2 peptide binding; Potency, µM (doses to about 58.2 µM), hits mostly inhibitors; actives 0.2% (n = 360,000); AID 720542; note: nearly all actives have a fitted effect of over 45% in size
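AMA1 (3D7) with his tag at 25 nM final met compounds first, then biotinylated RON2 peptide at 25 nM; detection used donor plus acceptor beads, 10 µg/mL apiece, read by AlphaScreen after 30 min at room temperature.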
HCV inh confirm: confirmation of hepatitis C virus inhibitors; shares compounds with HCV inhibitor; actives 78% (n = 640); Potency, µM (doses to about 41.8 µM), usual class: inhibitors; HCVcc-Cre infectious virus cell assay, luciferase, inhibition; note: nearly all actives have a fitted effect of over 80% in size
HCV cytotox: host cell cytotoxicity counter-screen for HCV inhibitors; shares compounds with HCV inhibitor; HCV host cell line cytotoxicity counterscreen; Potency, µM (doses to about 41.8 µM), actives largely listed as inhibitors; actives 22% (n = 640);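 note: 44 h compound exposure; nearly all actives have a fitted effect of over 55% in size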
Large screens that a line does not name were inactive (follow-up assays come after a bar, where shown). Calls come from the whole dose curve; as a rule, active = well fitted curve in the direction sought with a large enough effect; inconclusive = small, poorly fitted or top-dose-only effect, or another doubt; inactive = no such curve, though single readings can be large; an effect the other way counts as inactive or inconclusive.

COc1ccc(NC(=O)C(C)n2nc(-c3cc(C)ccc3C)c3c(c2=O)CCCC3)cc1 (stereo not drawn)	none (no result: HCV inhibitor, AmpC no deterg, Pf growth 48h, Pf growth 96h, AMA1 RON2 block)
Cc1cc2oc(C(=O)NCCc3ccc(S(N)(=O)=O)cc3)c(C)c2cc1C	HCV inhibitor inconclusive, AmpC no deterg inconclusive | HCV inh confirm inconclusive | HCV cytotox inactive
COc1ccc([N+](=O)[O-])cc1NC(=O)CSc1ccc2ccccc2c1	HCV inhibitor inconclusive, AmpC detergent inconclusive, Pf growth 96h inconclusive | HCV inh confirm 13µM | HCV cytotox inconclusive
C/C(CC(=O)Nc1ccc(N(C)C)cc1)=N\NC(=O)c1ccc(F)cc1	AmpC detergent inconclusive
O=C(Nc1ccc(/C=C/c2nc3ccccc3o2)cc1)c1c(F)cccc1F	HCV inhibitor 5.6µM, AmpC detergent inconclusive | HCV inh confirm 4.4µM | HCV cytotox inactive
CCO[C@H]1OC(C(=O)O)=C[C@@H](c2cn(C(C)=O)c3ccccc23)[C@@H]1CCCO	none (no result: AmpC no deterg, AmpC detergent, Pf growth 48h, Pf growth 96h)
CCN1CCN(S(=O)(=O)c2cc(OCC(=O)NC3CCCCC3)c(C)cc2Cl)CC1	HCV inhibitor 7.1µM, AmpC detergent inconclusive, Pf growth 48h 2.1µM | HCV inh confirm 4µM | HCV cytotox 7µM
CC(Sc1ncccn1)C(=O)NC1(C#N)CCCCC1 (stereo not drawn)	none
CCC(CO)NCc1ccc(OC2CCCC2)cc1 (stereo not drawn)	none
CCOC(=O)c1ccccc1NC(=O)Cn1c(=O)n(CCC(=O)NCc2ccccc2OC)c(=O)c2ccccc21	none (no result: HCV inhibitor, AmpC no deterg, Pf growth 48h, Pf growth 96h, AMA1 RON2 block)
Cc1cc(C(=O)CSc2nnc(-c3ccco3)o2)c(C)n1Cc1ccco1	HCV inhibitor inconclusive, AmpC detergent inconclusive, Pf growth 96h inconclusive | HCV inh confirm 16µM | HCV cytotox inconclusive
Clc1ccc2nc(-c3ccc(Br)s3)cn2c1	HCV inhibitor inconclusive, AmpC detergent inconclusive, Pf growth 48h inconclusive | HCV inh confirm 6.3µM | HCV cytotox inconclusive
CC1(C)NC(=O)N(CC(=O)Nc2nc(-c3ccc(F)cc3)cs2)C1=O	HCV inhibitor 3.5µM (no result: Pf growth 96h) | HCV inh confirm inconclusive | HCV cytotox inactive
Cc1cc(Cl)ccc1NC(=O)NC1CCN(S(=O)(=O)c2ccc(F)cc2)CC1	HCV inhibitor 4.5µM, Pf growth 96h inconclusive (no result: Pf growth 48h) | HCV inh confirm 11µM | HCV cytotox inactive
O=C(CCN1C(=O)c2ccccc2C1=O)Oc1ccc2ccccc2c1	none
CCC1CCCCN1C(=O)c1cc(COc2ccc3ncccc3c2)on1 (stereo not drawn)	HCV inhibitor 3.2µM, Pf growth 96h inconclusive | HCV inh confirm 1.8µM | HCV cytotox 3.1µM
CC1(C)Cc2c(C#N)c(OCC(=O)c3ccc(Cl)cc3)nc(-c3ccco3)c2CO1	AmpC detergent inconclusive, Pf growth 48h inconclusive, Pf growth 96h inconclusive
Cc1ccc(-n2nc(C)c3c(C)cc(=O)n(CC(=O)NCc4ccc(OC(C)C)cc4)c32)cc1	none (no result: HCV inhibitor, AmpC no deterg, Pf growth 48h, Pf growth 96h, AMA1 RON2 block)
Cc1ccc(-n2nc3c(N4CCC(C(=O)N5CCN(C)CC5)CC4)nnc(C)c3c2C)cc1	HCV inhibitor 4.5µM, Pf growth 48h inconclusive, Pf growth 96h inconclusive | HCV inh confirm 16µM | HCV cytotox inactive
O=[N+]([O-])c1cccc2ccc(/C=C/c3ccc(F)cc3)nc12	HCV inhibitor 1µM, Pf growth 48h inconclusive, AMA1 RON2 block inconclusive | HCV inh confirm 3.1µM | HCV cytotox inactive
COc1cccc(-c2cc(C(=O)NCc3ccco3)no2)c1	Pf growth 96h inconclusive (no result: Pf growth 48h)
Cc1nc(-c2ccccc2)sc1CCNC(=O)C(=O)Nc1ccc(F)c(Cl)c1	none (no result: HCV inhibitor, AmpC no deterg, Pf growth 48h, Pf growth 96h, AMA1 RON2 block)
COc1ccc(OC)c(-c2cc(C(=O)NCc3ccco3)no2)c1	HCV inhibitor inconclusive, AMA1 RON2 block inconclusive | HCV inh confirm 28µM | HCV cytotox inactive

Bioassay records (PubChem)
